This is an account of results in ChEMBL document CHEMBL3988442, “University of Dundee, Small-Polar-MMV Screening Library” (2021).

What all share (set-up): scale not given: direction of the effect not stated beside the values
Assay [1] has as its target Protein translocase subunit SecA (Escherichia coli (strain K12)) (UniProt P10408). Nature of the assay: Assay to Identify E. coli SecA ATPase Inhibitors. It is filed as functional. The settings on record: 30 µM.
Assay [2] deals with T1, Ubiquitin-activating enzyme e1, putative (Leishmania donovani (strain BPK282A1)) (UniProt E9BSI1).
T1 sequence (whole entry): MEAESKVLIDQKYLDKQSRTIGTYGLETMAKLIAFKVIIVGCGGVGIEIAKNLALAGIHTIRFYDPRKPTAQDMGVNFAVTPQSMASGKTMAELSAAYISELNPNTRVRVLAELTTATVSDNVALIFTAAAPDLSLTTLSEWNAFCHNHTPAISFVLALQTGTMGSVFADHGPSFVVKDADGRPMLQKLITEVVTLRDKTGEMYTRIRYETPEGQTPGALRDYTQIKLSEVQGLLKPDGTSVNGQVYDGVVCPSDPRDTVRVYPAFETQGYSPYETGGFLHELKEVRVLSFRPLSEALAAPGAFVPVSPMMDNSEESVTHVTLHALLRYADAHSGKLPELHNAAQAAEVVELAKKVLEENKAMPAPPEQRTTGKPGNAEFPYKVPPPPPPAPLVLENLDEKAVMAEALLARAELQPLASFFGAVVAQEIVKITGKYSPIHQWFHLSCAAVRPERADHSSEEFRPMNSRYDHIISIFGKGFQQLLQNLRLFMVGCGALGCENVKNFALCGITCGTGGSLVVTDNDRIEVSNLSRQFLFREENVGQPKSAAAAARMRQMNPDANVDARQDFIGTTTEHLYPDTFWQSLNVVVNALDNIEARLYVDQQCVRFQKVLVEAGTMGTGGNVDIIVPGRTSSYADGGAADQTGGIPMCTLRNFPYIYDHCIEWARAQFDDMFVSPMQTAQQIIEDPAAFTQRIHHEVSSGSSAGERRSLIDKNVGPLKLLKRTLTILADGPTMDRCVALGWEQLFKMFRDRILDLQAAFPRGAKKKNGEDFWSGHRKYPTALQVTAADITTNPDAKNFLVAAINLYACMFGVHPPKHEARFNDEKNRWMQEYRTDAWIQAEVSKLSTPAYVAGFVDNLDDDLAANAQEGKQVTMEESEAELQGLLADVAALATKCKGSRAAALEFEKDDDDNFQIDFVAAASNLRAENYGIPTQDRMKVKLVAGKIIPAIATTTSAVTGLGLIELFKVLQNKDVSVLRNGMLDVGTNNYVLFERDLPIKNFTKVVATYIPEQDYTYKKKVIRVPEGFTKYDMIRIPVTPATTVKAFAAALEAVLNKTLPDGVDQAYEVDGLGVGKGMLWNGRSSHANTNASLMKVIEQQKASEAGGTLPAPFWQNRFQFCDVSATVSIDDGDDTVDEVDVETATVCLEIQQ
The experiment in a line: Leishmania donovani Ubiquitin Activating Enzyme (LdE1). Type of assay: functional. The settings on record: 30 µM.

The target of assay [3] is AMP-activated protein kinase, AMPK (Homo sapiens) (UniProt P54646+O43741+P54619+Q9UGJ0+Q9Y478+Q13131+Q9UGI9). Nature of the assay: AMP-dependent Kinase enzyme assay. An in vitro enzyme assay that detects ADP turnover that is directly proportional to AMPK activity. This uses naive AMPK that is activated during the assay with MK-8722. Type of assay: functional. The settings on record: 30 µM.

In assay [4] the target is Sialic acid-binding Ig-like lectin 9 (Homo sapiens) (UniProt Q9Y336). Nature of the assay: Hs-Siglec9 ALPHAscreen SOP 20170721. The settings on record: 10 µM.
Sialic acid-binding Ig-like lectin 9 (Homo sapiens), sequence (Q9Y336 whole entry): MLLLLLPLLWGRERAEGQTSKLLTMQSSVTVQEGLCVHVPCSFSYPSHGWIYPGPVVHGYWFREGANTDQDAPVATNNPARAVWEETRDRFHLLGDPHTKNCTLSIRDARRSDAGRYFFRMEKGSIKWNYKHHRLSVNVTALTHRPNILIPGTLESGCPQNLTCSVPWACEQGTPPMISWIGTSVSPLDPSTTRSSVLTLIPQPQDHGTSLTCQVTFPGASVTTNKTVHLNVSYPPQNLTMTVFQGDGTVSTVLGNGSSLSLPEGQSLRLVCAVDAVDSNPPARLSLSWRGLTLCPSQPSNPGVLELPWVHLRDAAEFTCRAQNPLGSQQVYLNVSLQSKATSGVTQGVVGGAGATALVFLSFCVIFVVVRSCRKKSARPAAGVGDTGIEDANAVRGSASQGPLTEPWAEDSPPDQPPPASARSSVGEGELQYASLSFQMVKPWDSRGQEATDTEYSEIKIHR
For the next assay, the system named is Trypanosoma cruzi. Nature of the assay: Trypanosoma cruzi phosphomannomutase and mannose-1-phosphate guanylyltransferase assay. Type of assay: functional. The settings on record: 10 µM.
The target in assay [5] is T2, Arginase-2, mitochondrial (Homo sapiens) (UniProt P78540).
T2 sequence (whole entry): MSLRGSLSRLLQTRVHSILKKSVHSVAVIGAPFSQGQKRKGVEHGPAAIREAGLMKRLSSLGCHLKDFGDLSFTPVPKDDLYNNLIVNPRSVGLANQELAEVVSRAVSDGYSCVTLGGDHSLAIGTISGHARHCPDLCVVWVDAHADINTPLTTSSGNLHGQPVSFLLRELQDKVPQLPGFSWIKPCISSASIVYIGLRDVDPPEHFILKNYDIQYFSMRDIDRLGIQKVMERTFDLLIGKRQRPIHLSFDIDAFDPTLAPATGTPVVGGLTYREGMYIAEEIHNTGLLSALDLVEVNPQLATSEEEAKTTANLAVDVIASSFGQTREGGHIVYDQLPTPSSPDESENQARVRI
Nature of the assay: in vitro enzyme assay to detect the production of urea directly proportional to the activity of Arginase II. Further: in the data most compounds retested in dose-response had high values. Type of assay: functional. The settings on record: 33.3 µM.

Assay [6] addresses T3, Proteasome subunit beta (Trypanosoma cruzi) (UniProt O96673).
T3 sequence (whole entry): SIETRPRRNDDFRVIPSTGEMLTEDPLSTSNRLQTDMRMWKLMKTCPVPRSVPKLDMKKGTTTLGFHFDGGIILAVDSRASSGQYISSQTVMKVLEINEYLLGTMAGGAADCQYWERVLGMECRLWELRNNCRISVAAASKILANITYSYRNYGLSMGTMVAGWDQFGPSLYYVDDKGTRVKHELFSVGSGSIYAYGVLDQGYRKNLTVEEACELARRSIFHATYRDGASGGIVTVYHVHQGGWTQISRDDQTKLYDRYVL
The experiment in a line: Trypanosoma cruzi proteasome chymotrypsin-like activity (TcProtChymo) assay. Further: in the data most compounds retested in dose-response had high values. Type of assay: functional. The settings on record: 9.37 µM.

The next assay is filed under the species Homo sapiens. The experiment in a line: To identify inhibition of the IFN signalling (Jak-Stat) pathway via expression of an eGFP reporter gene under the control of an IFN-stimulated response element (ISRE) containing MxA promoter. It is filed as functional. The settings on record: 30 µM. On the technique in general: In a reporter assay the amount or activity of a reporter protein is the signal.

For assay [7], the target named is T4, Tyrosyl-tRNA synthetase, putative (Trypanosoma cruzi (strain CL Brener)) (UniProt Q4DSP6).
T4 sequence (whole entry): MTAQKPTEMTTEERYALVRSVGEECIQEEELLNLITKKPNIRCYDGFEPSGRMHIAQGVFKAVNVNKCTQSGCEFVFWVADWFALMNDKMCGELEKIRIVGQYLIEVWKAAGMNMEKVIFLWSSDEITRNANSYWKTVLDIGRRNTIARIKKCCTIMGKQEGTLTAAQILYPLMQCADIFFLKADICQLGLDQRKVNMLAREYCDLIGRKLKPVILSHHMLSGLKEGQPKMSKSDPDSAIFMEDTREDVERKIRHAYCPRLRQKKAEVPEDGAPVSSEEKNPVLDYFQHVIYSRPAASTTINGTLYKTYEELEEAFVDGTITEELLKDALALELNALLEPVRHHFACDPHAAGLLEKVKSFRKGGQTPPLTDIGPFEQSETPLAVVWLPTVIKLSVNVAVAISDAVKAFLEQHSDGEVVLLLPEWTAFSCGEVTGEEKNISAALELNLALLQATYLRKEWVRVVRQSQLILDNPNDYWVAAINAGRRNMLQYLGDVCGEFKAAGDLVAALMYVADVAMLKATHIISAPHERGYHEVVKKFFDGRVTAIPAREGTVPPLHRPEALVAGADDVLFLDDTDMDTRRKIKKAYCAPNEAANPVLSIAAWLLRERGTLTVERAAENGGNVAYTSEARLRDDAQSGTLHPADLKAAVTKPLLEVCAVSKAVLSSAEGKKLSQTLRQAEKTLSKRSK
Nature of the assay: Trypanosoma cruzi tyrosyl tRNA synthetase (TcYRS) _High Tyrosine SOP. Further: in the data most compounds retested in dose-response had high values. It is filed as functional. Conditions: 30 µM.

Assay [8] deals with T4, Tyrosyl-tRNA synthetase, putative (Trypanosoma cruzi (strain CL Brener)). The experiment in a line: Trypanosoma cruzi tyrosyl tRNA synthetase (TcYRS) SOP. Conditions: 30 µM. It is filed as functional.
For assay [9], the target named is Chromo domain-containing protein 1 (Saccharomyces cerevisiae (strain ATCC 204508 / S288c) (Baker's yeast)) (UniProt P32657). The experiment in a line: ScCHD-1 Enzyme Inhibition Assay. Further: in the data most compounds retested in dose-response had high values. Type of assay: functional. The settings on record: 30 µM.
Chromo domain-containing protein 1 (Saccharomyces cerevisiae (strain ATCC 204508 / S288c) (Baker's yeast)), sequence (P32657 whole entry, the tested form may be a part): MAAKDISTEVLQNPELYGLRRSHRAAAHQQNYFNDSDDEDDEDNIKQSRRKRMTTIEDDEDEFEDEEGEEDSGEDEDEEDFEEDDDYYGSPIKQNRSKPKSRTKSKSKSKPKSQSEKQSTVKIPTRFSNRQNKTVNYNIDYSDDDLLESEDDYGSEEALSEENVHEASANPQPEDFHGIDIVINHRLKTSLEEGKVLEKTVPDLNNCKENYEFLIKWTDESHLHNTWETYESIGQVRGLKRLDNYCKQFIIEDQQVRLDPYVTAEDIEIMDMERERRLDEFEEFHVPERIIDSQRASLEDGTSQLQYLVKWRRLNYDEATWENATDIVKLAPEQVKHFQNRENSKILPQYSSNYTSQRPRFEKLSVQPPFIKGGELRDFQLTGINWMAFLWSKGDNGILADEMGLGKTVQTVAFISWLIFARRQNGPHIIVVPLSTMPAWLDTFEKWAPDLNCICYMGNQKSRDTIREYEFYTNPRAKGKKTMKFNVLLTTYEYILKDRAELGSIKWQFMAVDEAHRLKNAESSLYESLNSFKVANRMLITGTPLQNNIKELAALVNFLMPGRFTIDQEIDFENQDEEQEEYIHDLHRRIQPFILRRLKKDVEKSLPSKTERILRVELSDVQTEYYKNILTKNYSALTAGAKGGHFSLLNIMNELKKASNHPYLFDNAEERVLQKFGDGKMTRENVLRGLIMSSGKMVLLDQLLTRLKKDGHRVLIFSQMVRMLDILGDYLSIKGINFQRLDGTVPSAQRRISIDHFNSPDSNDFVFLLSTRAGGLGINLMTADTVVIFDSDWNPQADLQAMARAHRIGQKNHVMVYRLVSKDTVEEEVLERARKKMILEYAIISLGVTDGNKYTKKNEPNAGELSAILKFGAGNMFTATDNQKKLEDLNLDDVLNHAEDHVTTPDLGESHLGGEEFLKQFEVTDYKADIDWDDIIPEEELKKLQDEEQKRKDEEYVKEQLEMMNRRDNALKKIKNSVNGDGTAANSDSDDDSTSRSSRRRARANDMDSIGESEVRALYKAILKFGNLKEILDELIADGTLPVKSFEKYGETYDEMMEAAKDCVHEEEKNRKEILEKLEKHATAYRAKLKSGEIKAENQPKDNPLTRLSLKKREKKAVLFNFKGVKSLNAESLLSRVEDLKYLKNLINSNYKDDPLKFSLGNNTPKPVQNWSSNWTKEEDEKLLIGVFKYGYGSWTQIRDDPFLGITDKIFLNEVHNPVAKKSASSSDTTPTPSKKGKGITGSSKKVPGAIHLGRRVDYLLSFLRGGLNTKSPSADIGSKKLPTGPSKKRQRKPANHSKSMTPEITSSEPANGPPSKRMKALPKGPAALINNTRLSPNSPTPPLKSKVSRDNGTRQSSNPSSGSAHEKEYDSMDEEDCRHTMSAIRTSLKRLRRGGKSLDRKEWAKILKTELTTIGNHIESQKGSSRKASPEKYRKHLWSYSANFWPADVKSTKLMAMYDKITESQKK

For some assays here: Entries with a potency or affinity are not part of this list.

Protein translocase subunit SecA (Escherichia coli (strain K12)), sequence (P10408 whole entry): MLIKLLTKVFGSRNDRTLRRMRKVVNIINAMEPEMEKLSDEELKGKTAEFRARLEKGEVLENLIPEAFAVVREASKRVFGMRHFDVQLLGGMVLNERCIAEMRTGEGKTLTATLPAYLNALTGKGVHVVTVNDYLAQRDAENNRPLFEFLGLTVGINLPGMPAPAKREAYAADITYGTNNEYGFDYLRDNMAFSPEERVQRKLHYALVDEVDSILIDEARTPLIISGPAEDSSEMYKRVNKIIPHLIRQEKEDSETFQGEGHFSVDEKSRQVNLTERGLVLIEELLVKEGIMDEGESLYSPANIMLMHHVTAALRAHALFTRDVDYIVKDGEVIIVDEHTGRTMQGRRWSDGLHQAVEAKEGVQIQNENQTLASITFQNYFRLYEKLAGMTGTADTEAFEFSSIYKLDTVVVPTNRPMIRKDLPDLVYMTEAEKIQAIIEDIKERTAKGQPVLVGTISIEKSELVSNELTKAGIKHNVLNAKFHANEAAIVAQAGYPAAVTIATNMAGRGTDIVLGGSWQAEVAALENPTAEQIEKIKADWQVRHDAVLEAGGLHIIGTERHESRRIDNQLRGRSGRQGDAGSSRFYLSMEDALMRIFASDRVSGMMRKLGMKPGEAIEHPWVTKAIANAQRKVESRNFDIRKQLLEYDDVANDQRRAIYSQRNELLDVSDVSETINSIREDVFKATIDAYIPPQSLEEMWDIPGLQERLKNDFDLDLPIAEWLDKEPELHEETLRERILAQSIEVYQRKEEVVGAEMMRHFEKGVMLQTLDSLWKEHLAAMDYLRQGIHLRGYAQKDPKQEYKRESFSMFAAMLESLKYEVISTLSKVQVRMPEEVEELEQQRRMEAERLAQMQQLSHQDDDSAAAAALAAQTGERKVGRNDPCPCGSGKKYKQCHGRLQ

Regarding `O=C(NC[C@H]1OC[C@@H]2CCN(C(=O)c3ccco3)C[C@@H]21)C1CC1`, the Percent Effect in assay [1] was -4.23%; in assay [2], 2.7%; in [3], 1.41%; in assay [4], -2.71%; with Trypanosoma cruzi, -3.81%; in [5], 5.21%. Further, the Percent Effect is 10.6% in assay [6]; -3.1% in the assay listed under Homo sapiens; 2.15% in [7]; 11.1% in assay [8]; -4.6% in assay [9].
Turning to `CCN(Cc1ccc2c(c1)OCCO2)C(=O)NCc1cc[nH]n1`, the Percent Effect in [1] was -2.19%; in [2] it was 15.6%; in assay [3] it was 1.3%; in assay [4], 2.08%; in the assay with Trypanosoma cruzi, -2.06%; in assay [5], 1.47%. Besides, the Percent Effect is 7.03% in assay [6]; -7.15% in the assay filed under Homo sapiens; 5.71% in assay [7]; 11.8% in [8]; -19.3% in assay [9].
With `COCCc1noc(CN2CCc3nn(C(C)C)c(=O)cc3C2)n1`, the Percent Effect was -3.44% in assay [1]; 18.4% in assay [2]; -7.36% in assay [3]; -6.23% in assay [4]; -4.58% in the assay on Trypanosoma cruzi; 0.719% in assay [5]. The Percent Effect in assay [6] was 6.18%; in the assay filed under Homo sapiens it was 6.48%; in assay [7], 5.42%; in [8], 11.1%; in [9], -11.2%.
Regarding `CC(C)c1nccn1C1CCCN(C(=O)c2cnc[nH]2)C1` (stereo not given), the Percent Effect is -5.4% in assay [1]; 10.5% in assay [2]; -5.59% in [3]; 16.2% in assay [4]; 5.32% in the assay on Trypanosoma cruzi; 0.719% in assay [5]. The Percent Effect was 10.1% in assay [6]; -0.618% in the assay filed under Homo sapiens; 5.42% in assay [7]; 16.1% in assay [8]; -3.38% in [9].
Regarding `Cc1nc[nH]c1CN(C)CC1CCCN(CCc2ccc(Cl)cc2)C1` (stereo not given), the Percent Effect in [1] was 0.978%; in assay [2] it was -5.48%; in assay [3], 4.19%; in [4], 6.4%; in the assay with Trypanosoma cruzi, 4.11%; in [5] it was 10.4%. Besides, the Percent Effect was 5.32% in [6]; 61.3% in the assay filed under Homo sapiens; 9.68% in assay [7]; 2.5% in assay [8]; -4.79% in assay [9].
As for `Cc1noc(C(C)C)c1C(=O)NCc1cc(F)cc(F)c1`, the Percent Effect is -3.99% in [1]; 15.6% in assay [2]; 7.66% in assay [3]; -1.87% in assay [4]; -7.12% with Trypanosoma cruzi; 3.92% in assay [5]. Besides, the Percent Effect is 11.5% in assay [6]; 17.8% in the assay listed under Homo sapiens; 3.88% in assay [7]; 14.6% in assay [8]; -9.23% in assay [9].
Turning to `CCCN1CCN(C(=O)c2scnc2C)CC1`, the Percent Effect in assay [1] is -7.16%; in [2], 10.5%; in assay [3], 0.673%; in assay [4], 9.57%; with Trypanosoma cruzi it was 2.82%; in assay [5], 0%. Also, the Percent Effect is 9.3% in assay [6]; -10.2% in the assay listed under Homo sapiens; 1.06% in assay [7]; 10.4% in assay [8]; -4.16% in [9].
As for `COc1ccnc(N2CCN(C(=O)c3cnn(C)c3C3CC3)CC2)n1`, the Percent Effect in assay [1] was -5.79%; in [2], 10.8%; in assay [3] it was -3.14%; in [4] it was 28.6%; with Trypanosoma cruzi, 3.81%; in [5], 0.744%. Further, the Percent Effect was 6.61% in [6]; -9.54% in the assay listed under Homo sapiens; 4.3% in [7]; 16.1% in [8]; -13.1% in [9].
In the case of `COCC(=O)N1CCC2(CC1)COCCN2CCN(C)C`, the Percent Effect in [1] was 0.864%; in assay [2] it was -5.33%; in assay [3] it was -0.00705%; in [4], 4.73%; in the assay with Trypanosoma cruzi, -1.93%; in assay [5], -50%. Moreover, the Percent Effect in [6] is 0.342%; in the assay filed under Homo sapiens, -11.3%; in assay [7], 3.12%; in [8], -5%; in assay [9], 0.531%.
For `O=C(NCC1CCN(C(=O)c2ccoc2)CC1)c1ccccc1Br`, the Percent Effect was -6.61% in assay [1]; 5.48% in assay [2]; 3.13% in assay [3]; -5.78% in assay [4]; -4.7% in the assay with Trypanosoma cruzi; -0.455% in [5]. Further, the Percent Effect was 15.6% in [6]; -0.0227% in the assay listed under Homo sapiens; 3.23% in [7]; 5% in assay [8]; -4.05% in assay [9].
